Source: PubChem BioAssay AID651813 (National Center for Advancing Translational Sciences (NCATS), 2012)
Screen size: about 2,100 compounds; about 1,100 (52%) were called active. About 27% were inconclusive and are not listed. Calls come from the whole dose curve; as a rule, active = well fitted inhibition curve with a large enough effect; inconclusive = small, poorly fitted or top-dose-only effect; inactive = no such curve, though single readings can be large or run the other way. So high a share suggests a set chosen from earlier hits. The list shows a part of the results.

These molecules were tested against DNA dC->dU-editing enzyme APOBEC-3G (Homo sapiens) (UniProt Q9HC16) (assay: qHTS for inhibitors of Vif-A3G interactions: Cherry picks counterscreen). Conditions: HeLa A3G-eYFP + Vif (tagged APOBEC3G with the HIV-1 protein that degrades it), eYFP fluorescence, 24 h.
Method in brief: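 Readout is eYFP fluorescence (488 nm excitation, 500-530 nm emission) measured on Acumen Explorer after 24 h compound exposure, several concentrations, at 37 deg C. Cells: HeLa stably co-expressing Vif and C-terminally eYFP-tagged A3G; MG132 positive control.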
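Note: hits raise yellow fluorescence by blocking Vif-driven A3G-eYFP degradation; nearly all actives have a fitted effect of over 70% in size.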
Potency is the fitted concentration of half-maximal effect.
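Throughout, for max response: max response given as percent of control signal.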

Chain of DNA dC->dU-editing enzyme APOBEC-3G (Homo sapiens) (Q9HC16 whole entry, looked up): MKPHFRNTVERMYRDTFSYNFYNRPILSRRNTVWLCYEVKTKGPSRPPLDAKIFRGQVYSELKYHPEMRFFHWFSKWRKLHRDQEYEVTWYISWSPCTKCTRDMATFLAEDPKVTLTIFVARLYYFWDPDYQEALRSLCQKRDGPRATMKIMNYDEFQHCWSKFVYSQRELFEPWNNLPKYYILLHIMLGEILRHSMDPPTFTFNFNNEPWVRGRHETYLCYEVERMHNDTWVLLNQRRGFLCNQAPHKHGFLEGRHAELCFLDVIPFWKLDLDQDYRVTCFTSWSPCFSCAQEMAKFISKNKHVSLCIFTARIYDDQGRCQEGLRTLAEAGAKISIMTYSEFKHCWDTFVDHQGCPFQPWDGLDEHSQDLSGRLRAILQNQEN

| SMILES | Potency | max response |
| --- | --- | --- |
| CSCC[C@H](NC(=O)[C@H](Cc1ccccc1)n1c(=O)[nH]c2ccccc2c1=O)C(=O)N1CCC[C@@H]1C(=O)O | – | 6.25% (inactive) |
| O=C1CC(c2cc(Br)ccc2F)c2cc3c(cc2N1)CCC3 (stereo unspecified) | 1.4 µM (active) | – |
| COc1cc(Cn2c3ccc(NC(=O)CCc4ccccc4)cc3c(=O)n2C)ccc1F | 3.53 µM (active) | – |
| O=C(COC(=O)c1ccc(NS(=O)(=O)c2cccs2)cc1O)NCc1ccccc1 | 4.44 µM (active) | – |
| COc1cc(C(=O)N2CC(=O)Nc3ccccc32)cc(OC)c1OC | 17.7 µM (active) | – |
| COc1ccccc1NC(=O)Cc1ccc(-c2ccccc2)cc1 | – | -14.2% (inactive) |
| Cc1ccc(-n2nc3c(SCCN4CCOCC4)nnc(C)c3c2C)cc1 | – | -27.8% (inactive) |
| CC(=O)c1cccc(-c2ccnc3c2CC(C(=O)NCc2ccc(F)c(F)c2)O3)c1 (stereo unspecified) | 2.8 µM (active) | – |
| COc1ccc(-c2nc3c4ccccc4ccn3c2Cc2ccsc2)cc1OC | – | -1.53% (inactive) |
| COc1ccc(-c2cnc3c(NC=O)cc(-c4ccoc4)cn23)cc1OC | 11.2 µM (active) | – |
| CC(C)n1cc(/C=C2\NC(=O)N(c3cccc(Cl)c3)C2=O)c2ccccc21 | 14 µM (active) | – |
| COc1ccc(/C=C/c2ccnc3ccccc23)c(OC)c1 | 16.4 µM (active) | – |
| Cc1ccc(-c2nc(-c3cc4cccc(OCc5cccc(F)c5)c4oc3=O)no2)cc1 | 23.1 µM (active) | – |
| CSc1nc2ccccc2cc1/C=C(\C#N)c1cccc(C)c1 | 12.5 µM (active) | – |
| CCN1/C(=C/c2cccc[n+]2C)Sc2ccc(OC)cc21 | 20.6 µM (active) | – |
| Cc1cc(C)c2cc3c(N)c(C(=O)Nc4c(C)[nH]c(=O)[nH]c4=O)sc3nc2c1 | 11.6 µM (active) | – |
| COc1ccc(/C=C2/CSC/C(=C/c3ccc(OC)c(OC)c3)C2=O)cc1OC | 5.59 µM (active) | – |
| CC(C)n1cc(/C=C/c2cc[n+](C)cc2)c2ccccc21 | 3.53 µM (active) | – |
| Cc1ccnc(NC(=S)NC(=O)/C=C/c2ccco2)c1 | 6.27 µM (active) | – |
| COc1cc(C(=O)Nc2nnc(Cc3ccccc3)s2)cc(OC)c1OC | 12.5 µM (active) | – |
| COc1ccc(/C=c2\s/c(=C/C(=O)c3ccc(C)cc3)[nH]c2=O)c(OC)c1 | 20.6 µM (active) | – |
| COc1cc(/C=N/Nc2ccc(Cl)nn2)cc(OC)c1O | – | -0.979% (inactive) |
| CCOC(=O)c1ccc(/C=C2/C=C(c3ccccc3)N(c3ccc(Cl)c(C(=O)O)c3)C2=O)cc1 | 20.6 µM (active) | – |

| SMILES | Potency | max response |
| --- | --- | --- |
| N#CC1=C(N)Oc2c(sc3ccccc23)C1c1ccco1 (stereo unspecified) | 12.5 µM (active) | – |
| CCOc1ccccc1N1CC(c2nc3ccccc3n2Cc2c(C)cc(C)cc2C)CC1=O (stereo unspecified) | – | -2.71% (inactive) |
| Cc1cc(C)c2nccc(/C=C/c3ccc(N(C)C)cc3)c2c1 | 11.6 µM (active) | – |
| Cc1ccc2c(c1)C=CC(C#N)N2C(=O)c1ccccc1 (stereo unspecified) | 4.98 µM (active) | – |
| O=C(O)CSc1c2ccccc2cc2ccccc12 | – | -3.73% (inactive) |
| O=C(Nc1nc2c(F)cccc2s1)c1ccc([N+](=O)[O-])o1 | – | -8.08% (inactive) |
| COc1cc(-c2nc3ccc(C)cn3c2NCc2ccccc2)ccc1SC1CCCCC1 | – | 34.4% (inactive) |
| CC(=O)Nc1cccc(-c2ccnc3c2CC(C)(C(=O)NCc2cccs2)O3)c1 (stereo unspecified) | 3.14 µM (active) | – |
| Cc1ccc(CNC(=O)Cn2cc(C(=O)c3ccc(Cl)cc3)c(=O)c3ccc(C)nc32)cc1 | – | -25% (inactive) |
| COc1ccc(-c2cc(NC=O)c3ncc(-c4ccc(OC)c(OC)c4)n3c2)cc1OC | 5.59 µM (active) | – |
| Cc1ccc2nc3sc(C(=O)N4CCCc5ccccc54)c(N)c3cc2c1 | 7.9 µM (active) | – |
| CN(C)c1ccc(/C=C(\C#N)C(=O)Nc2nc3c(s2)CCN(Cc2ccccc2)C3)cc1 | 0.396 µM (active) | – |
| C=CCSc1nc2ccccc2n1C(=O)/C=C/c1cc(OC)c(OC)c(OC)c1 | 8.86 µM (active) | – |
| CCOC(=O)c1[nH]c(C)c(C(=O)Nc2cc(OC)ccc2OC)c1C | 3.53 µM (active) | – |
| C[C@@H]1O[C@@H](O[C@@H]2C(=O)c3c(O)cc(O)cc3O[C@H]2c2ccc(O)c(O)c2)[C@H](O)[C@H](O)[C@H]1O | – | -0.692% (inactive) |
| CCOC(=O)c1[nH]c(C)c(C(=O)Nc2ccc(C)cc2C)c1C | 3.96 µM (active) | – |
| CCSc1nccc(-c2nn(-c3ccc(C)cc3)ccc2=O)n1 | 3.53 µM (active) | – |
| Cc1cc(C)c(NC(=O)Cn2c(=O)n(Cc3ccc(C(=O)NCc4ccco4)cc3)c(=O)c3sccc32)c(C)c1 | 18.4 µM (active) | – |
| COc1ccc(N=Cc2sc(O)c3ccccc23)cc1 | 3.96 µM (active) | – |
| COCCCNC(=S)N/N=C/c1ccc(OC)cc1 | – | -8.47% (inactive) |
| Cc1ccc(/C=C2/CNC/C(=C/c3ccc(C)cc3)C2=O)cc1 | 5.59 µM (active) | – |
| Cc1ccc(NC2=C(Cl)C(=O)N(C3CCCCC3)C2=O)cc1 | – | 6.01% (inactive) |
| N#C/C(=C/c1ccc(O)c(O)c1)c1nc2ccccc2[nH]1 | 3.14 µM (active) | – |
